Experimental data reported in publication PMC5540273 (PLoS ONE, 2017).

What was measured:
Conditions in all cases: concentration: 1 μM, replicates: in singlicate; n = 1
[1] = tested on: LRRK2
[2] = tested on: LTK
[3] = tested on: LYN
[4] = tested on: T1, LZK
T1 construct: gene MAP3K13

[5] = tested on: MAK
[6] = tested on: MAP3K15
[7] = tested on: MAP3K1
[8] = tested on: MAP3K2
[9] = tested on: MAP3K3
[10] = tested on: MAP3K4
[11] = tested on: MAP4K2
[12] = tested on: MAP4K3
[13] = tested on: MAP4K4
[14] = tested on: MAP4K5
[15] = tested on: MAPKAPK2
[16] = tested on: MAPKAPK5
[17] = tested on: MARK1
[18] = tested on: MARK2
[19] = tested on: MARK3
[20] = tested on: MARK4
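Further: KINOMEscan kinase panel screen.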

| Structure (SMILES) | %Inh [1] [%] | %Inh [2] [%] | %Inh [3] [%] | %Inh [4] [%] | %Inh [5] [%] | %Inh [6] [%] | %Inh [7] [%] | %Inh [8] [%] | %Inh [9] [%] | %Inh [10] [%] | %Inh [11] [%] | %Inh [12] [%] | %Inh [13] [%] | %Inh [14] [%] | %Inh [15] [%] | %Inh [16] [%] | %Inh [17] [%] | %Inh [18] [%] | %Inh [19] [%] | %Inh [20] [%] |
| --- | --- | --- | --- | --- | --- | --- | --- | --- | --- | --- | --- | --- | --- | --- | --- | --- | --- | --- | --- | --- |
| O=c1cc(N2CCOCC2)nc2n(Cc3ccccc3F)ccn12 [GSK2297428] | 0 | 21 | 0 | 0 | 8 | 0 | 2 | 0 | 0 | 0 | 0 | 0 | 0 | 0 | 0 | 0 | 100 | 0 | 0 | 69 |
| Cc1ccc(NC(=O)Nc2ccccc2F)cc1-c1ccc(C(=O)Nc2ccncc2)cc1 [GSK1398477] | 15 | 16 | 47 | 0 | 30 | 0 | 12 | 5 | 0 | 24 | 0 | 21 | 29 | 27 | 37 | 0 | 8 | 5 | 0 | 19 |
| O=C1NC(=O)C(c2ccc(Cl)cc2)=C1Nc1ccc(O)cc1 [SB-340867] | 0 | 0 | 8 | 0 | 7 | 7 | 0 | 0 | 11 | 28 | 0 | 0 | 0 | 0 | 8 | 0 | 0 | 1 | 20 | 0 |
| COc1cccc(CNC(=O)NC2CCN(c3ccnc(Nc4ccc(F)cc4)n3)C2)c1 (stereo not shown) [GSK1379723] | 25 | 59 | 0 | 0 | 23 | 0 | 7 | 0 | 0 | 13 | 0 | 8 | 2 | 1 | 16 | 0 | 0 | 0 | 0 | 0 |
| CCn1c(-c2c(N)noc2C)nc2cnccc21 [SB-737856] | 0 | 10 | 0 | 0 | 0 | 0 | 0 | 17 | 0 | 19 | 0 | 2 | 10 | 0 | 19 | 0 | 0 | 0 | 0 | 0 |
| Nc1cccc(-c2ccc3c(N)n[nH]c3c2)n1 [GSK2192730] | 0 | 0 | 0 | 0 | 26 | 0 | 23 | 0 | 0 | 25 | 59 | 0 | 0 | 0 | 0 | 0 | 0 | 10 | 0 | 0 |
| CC(C)c1ccc(O)cc1Nc1ccnc2ccc(C(F)(F)F)cc12 [GW482059] | 51 | 0 | 0 | 0 | 25 | 13 | 0 | 0 | 1 | 13 | 0 | 0 | 26 | 37 | 16 | 0 | 0 | 0 | 0 | 6 |
| O=C(Nc1n[nH]c2cc(-c3ccsc3)ccc12)C1CC1 [SB-732932] | 0 | 0 | 4 | 52 | 41 | 45 | 23 | 17 | 5 | 5 | 25 | 0 | 18 | 2 | 0 | 24 | 0 | 24 | 0 | 12 |
| Nc1ncnc2occ(-c3ccc4c(c3)CCN4C(=O)Cc3cc(F)ccc3F)c12 [GSK2645446] | 0 | 0 | 0 | 0 | 0 | 0 | 0 | 6 | 0 | 50 | 0 | 35 | 0 | 11 | 11 | 0 | 0 | 0 | 0 | 0 |
| COC(=O)C(Cc1ccccc1)NC(=O)NC1CCN(c2ccnc(Nc3ccc(F)cc3)n2)C1 (stereo not shown) [GSK1379714] | 0 | 0 | 22 | 23 | 35 | 0 | 0 | 0 | 0 | 0 | 0 | 0 | 9 | 3 | 21 | 0 | 0 | 8 | 0 | 4 |
| Cc1c(Cn2c3ccccc3n3c(=O)cc(N4CCOCC4)nc23)cccc1C(F)(F)F [GSK2306394] | 33 | 11 | 0 | 0 | 15 | 0 | 14 | 2 | 0 | 18 | 2 | 0 | 11 | 8 | 0 | 0 | 0 | 0 | 0 | 0 |
